# Results reported in the supplement of paper PMC8728848.
# The entries come from a sample that favours the strongest signals as a whole.
# Key:
# Assay in all cases: glycan array binding signal (z-score within array); higher = stronger binding
# [1] = test system: Fuc(a1-2)Gal(b1-3)GalNAc; settings: glycan notation: IUPAC condensed, linker removed
# Method in brief: (§1)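 Glycan array data came from 3228 arrays in the Consortium for Functional Glycomics database, and only arrays with an available protein sequence were kept. Glycan names were put into IUPAC-condensed notation, and columns mapping to the same glycan were averaged. The binding signal is a within-array Z-score, averaged across arrays of one protein sequence run at different concentrations or buffers and across linkers. A negative Z-score can be read as non-binding.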
# [2] = test system: Fuc(a1-2)Gal(b1-4)Glc6S; settings: glycan notation: IUPAC condensed, linker removed
# Method in brief: as §1
# [3] = test system: Fuc(a1-2)Gal(b1-3)GalNAc(a1-3)[Fuc(a1-2)]Gal(b1-4)Glc; settings: glycan notation: IUPAC condensed, linker removed
# Method in brief: as §1
# [4] = test system: Fuc(a1-2)Gal(b1-3)GalNAc(b1-3)Gal(a1-4)Gal(b1-4)Glc; settings: glycan notation: IUPAC condensed, linker removed
# Method in brief: as §1
# [5] = test system: Fuc(a1-2)Gal(b1-3)GlcNAc(b1-2)Man(a1-3)[Fuc(a1-2)Gal(b1-3)GlcNAc(b1-2)Man(a1-6)]Man(b1-4)GlcNAc(b1-4)GlcNAc; settings: glycan notation: IUPAC condensed, linker removed
# Method in brief: as §1
# [6] = test system: Fuc(a1-2)Gal(b1-3)[Fuc(a1-4)]GlcNAc(b1-2)Man(a1-3)[Fuc(a1-2)Gal(b1-3)[Fuc(a1-4)]GlcNAc(b1-2)Man(a1-3)]Man(b1-4)GlcNAc(b1-4)GlcNAc; settings: glycan notation: IUPAC condensed, linker removed; mutation: R125K
# Method in brief: as §1
# [7] = test system: Fuc(a1-2)Gal(b1-4)Fuc(a1-3)]GlcNAc(b1-2)Man(a1-3)[Fuc(a1-2)Gal(b1-4)[Fuc(a1-3)]GlcNAc(b1-2)Man(a1-6)]Man(b1-4)GlcNAc(b1-4)GlcNAc; settings: glycan notation: IUPAC condensed, linker removed; mutation: R125K
# Method in brief: as §1
# [8] = test system: Fuc(a1-2)Gal(b1-3)[Fuc(a1-4)]GlcNAc(b1-2)Man(a1-6)[Fuc(a1-2)Gal(b1-3)[Fuc(a1-4)]GlcNAc(b1-2)Man(a1-3)]Man(b1-4)GlcNAc(b1-4)[Fuc(a1-6)]GlcNAc; settings: glycan notation: IUPAC condensed, linker removed
# Method in brief: as §1
# [9] = test system: Fuc(a1-2)Gal(b1-3)[Fuc(a1-4)]GlcNAc; settings: glycan notation: IUPAC condensed, linker removed
# Method in brief: as §1
# [10] = test system: Fuc(a1-2)Gal(b1-3)GalNAc(a1-3)[Fuc(a1-2)]Gal(b1-4)GlcNAc; settings: glycan notation: IUPAC condensed, linker removed
# Method in brief: as §1
# [11] = test system: Fuc(a1-2)Gal(b1-3)GlcNAc(b1-3)[Gal(b1-4)GlcNAc(b1-6)]Gal(b1-4)Glc; settings: glycan notation: IUPAC condensed, linker removed
# Method in brief: as §1
# [12] = test system: Fuc(a1-2)Gal(b1-3)GalNAc(b1-3)Gal(b1-4)Glc; settings: glycan notation: IUPAC condensed, linker removed
# Method in brief: as §1
# [13] = test system: Fuc(a1-2)Gal(b1-3)GlcNAc(b1-3)Gal(b1-4)Glc; settings: glycan notation: IUPAC condensed, linker removed
# Method in brief: as §1
# [14] = test system: Fuc(a1-2)Gal(b1-3)GalNAc(b1-4)[Neu5Ac(a2-3)]Gal(b1-4)Glc; settings: glycan notation: IUPAC condensed, linker removed
# Method in brief: as §1
# [15] = test system: Fuc(a1-2)Gal(b1-3)GlcNAc; settings: glycan notation: IUPAC condensed, linker removed
# Method in brief: as §1
# [16] = test system: Fuc(a1-2)Gal(b1-3)[Fuc(a1-4)]GlcNAc(b1-2)Man(a1-3)[Fuc(a1-2)Gal(b1-3)[Fuc(a1-4)]GlcNAc(b1-2)Man(a1-6)]Man(b1-4)GlcNAc(b1-4)GlcNAc; settings: glycan notation: IUPAC condensed, linker removed
# Method in brief: as §1
# [17] = test system: Fuc(a1-2)Gal(b1-3)GlcNAc(b1-3)[Neu5Ac(a2-6)Gal(b1-4)GlcNAc(b1-6)]Gal(b1-4)Glc; settings: glycan notation: IUPAC condensed, linker removed
# Method in brief: as §1
# [18] = test system: Fuc(a1-2)Gal(b1-3)[Fuc(a1-4)]GlcNAc(b1-3)[Gal(b1-4)GlcNAc(b1-6)]Gal(b1-4)Glc; settings: glycan notation: IUPAC condensed, linker removed
# Method in brief: as §1
# [19] = test system: Fuc(a1-2)Gal(b1-4)GlcNAc(b1-2)Man(a1-3)[Fuc(a1-2)Gal(b1-4)GlcNAc(b1-2)Man(a1-6)]Man(b1-4)GlcNAc(b1-4)GlcNAc; settings: glycan notation: IUPAC condensed, linker removed
# Method in brief: as §1
# [20] = test system: Fuc(a1-2)Gal(b1-3)GalNAc(b1-3)Gal; settings: glycan notation: IUPAC condensed, linker removed
# Method in brief: as §1
# Chain of PILRb (Mus musculus), Q2YSF2 (Q2YSF2 entry or part of it): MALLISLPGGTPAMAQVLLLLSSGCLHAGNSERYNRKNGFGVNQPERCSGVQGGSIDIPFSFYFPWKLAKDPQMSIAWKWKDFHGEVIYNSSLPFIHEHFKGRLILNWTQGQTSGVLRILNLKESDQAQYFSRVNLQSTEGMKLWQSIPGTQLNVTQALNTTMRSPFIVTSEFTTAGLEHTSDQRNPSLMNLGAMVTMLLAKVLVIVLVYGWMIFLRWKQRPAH
# Chain of CHI3L1 (Homo sapiens), P36222 (P36222 whole entry): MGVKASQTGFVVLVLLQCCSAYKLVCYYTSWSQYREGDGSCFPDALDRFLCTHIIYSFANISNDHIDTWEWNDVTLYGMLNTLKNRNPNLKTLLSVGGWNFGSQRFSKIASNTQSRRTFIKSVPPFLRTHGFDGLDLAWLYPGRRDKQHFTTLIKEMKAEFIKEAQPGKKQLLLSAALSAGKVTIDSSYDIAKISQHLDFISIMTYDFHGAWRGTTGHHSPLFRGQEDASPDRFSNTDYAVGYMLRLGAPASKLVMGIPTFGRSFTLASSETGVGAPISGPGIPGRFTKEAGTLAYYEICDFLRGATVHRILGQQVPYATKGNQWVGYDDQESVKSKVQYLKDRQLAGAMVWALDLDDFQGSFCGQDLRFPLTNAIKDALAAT
# Chain of PILRa (Mus musculus), Q2YSF3 (Q2YSF3 entry or part of it): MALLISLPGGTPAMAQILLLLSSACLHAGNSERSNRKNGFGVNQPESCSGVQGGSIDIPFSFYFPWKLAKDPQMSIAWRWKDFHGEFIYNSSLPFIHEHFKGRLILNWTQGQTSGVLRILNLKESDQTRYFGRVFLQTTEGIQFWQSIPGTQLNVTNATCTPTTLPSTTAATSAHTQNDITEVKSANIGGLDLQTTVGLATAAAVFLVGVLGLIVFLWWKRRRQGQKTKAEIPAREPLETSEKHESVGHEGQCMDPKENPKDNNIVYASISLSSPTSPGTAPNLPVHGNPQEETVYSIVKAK
# Chain of Avaren (Actinomycete K97) (chain, as listed by the source): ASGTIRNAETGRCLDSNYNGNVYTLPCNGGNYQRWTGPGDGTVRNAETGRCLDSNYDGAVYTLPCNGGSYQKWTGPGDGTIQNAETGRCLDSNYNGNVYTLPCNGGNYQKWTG
# Chain of 6RG (Lolium perenne) (chain, as listed by the source): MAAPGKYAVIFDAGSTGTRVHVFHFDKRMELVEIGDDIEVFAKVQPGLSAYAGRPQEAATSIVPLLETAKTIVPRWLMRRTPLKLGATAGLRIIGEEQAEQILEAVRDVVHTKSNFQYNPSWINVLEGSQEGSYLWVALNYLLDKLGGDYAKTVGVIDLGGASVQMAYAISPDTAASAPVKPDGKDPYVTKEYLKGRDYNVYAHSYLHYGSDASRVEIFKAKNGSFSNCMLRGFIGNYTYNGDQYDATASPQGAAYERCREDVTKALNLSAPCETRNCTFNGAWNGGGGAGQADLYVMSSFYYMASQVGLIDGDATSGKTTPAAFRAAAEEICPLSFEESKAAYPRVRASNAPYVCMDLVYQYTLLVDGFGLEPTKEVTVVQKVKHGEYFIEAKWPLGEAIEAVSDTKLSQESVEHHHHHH
# Chain of C3b (Homo sapiens), P01024 (P01024 23-667): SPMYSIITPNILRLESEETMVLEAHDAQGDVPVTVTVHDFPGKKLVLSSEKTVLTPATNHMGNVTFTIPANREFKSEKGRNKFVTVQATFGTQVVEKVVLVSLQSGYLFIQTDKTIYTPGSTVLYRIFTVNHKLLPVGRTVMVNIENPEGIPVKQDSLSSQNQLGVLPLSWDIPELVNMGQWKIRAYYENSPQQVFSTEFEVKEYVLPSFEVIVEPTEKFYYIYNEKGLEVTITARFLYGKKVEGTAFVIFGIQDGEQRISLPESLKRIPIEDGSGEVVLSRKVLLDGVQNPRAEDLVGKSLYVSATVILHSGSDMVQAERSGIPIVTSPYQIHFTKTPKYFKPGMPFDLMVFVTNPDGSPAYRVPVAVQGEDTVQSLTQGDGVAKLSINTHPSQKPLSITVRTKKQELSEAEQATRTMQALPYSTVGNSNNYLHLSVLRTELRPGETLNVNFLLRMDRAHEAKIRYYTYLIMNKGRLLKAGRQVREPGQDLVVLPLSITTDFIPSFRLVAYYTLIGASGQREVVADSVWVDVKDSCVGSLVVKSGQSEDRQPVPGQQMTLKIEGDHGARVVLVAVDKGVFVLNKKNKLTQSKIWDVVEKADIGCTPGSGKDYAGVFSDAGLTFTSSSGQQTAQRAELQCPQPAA
# Chain of CHT (Homo sapiens) (chain, as listed by the source): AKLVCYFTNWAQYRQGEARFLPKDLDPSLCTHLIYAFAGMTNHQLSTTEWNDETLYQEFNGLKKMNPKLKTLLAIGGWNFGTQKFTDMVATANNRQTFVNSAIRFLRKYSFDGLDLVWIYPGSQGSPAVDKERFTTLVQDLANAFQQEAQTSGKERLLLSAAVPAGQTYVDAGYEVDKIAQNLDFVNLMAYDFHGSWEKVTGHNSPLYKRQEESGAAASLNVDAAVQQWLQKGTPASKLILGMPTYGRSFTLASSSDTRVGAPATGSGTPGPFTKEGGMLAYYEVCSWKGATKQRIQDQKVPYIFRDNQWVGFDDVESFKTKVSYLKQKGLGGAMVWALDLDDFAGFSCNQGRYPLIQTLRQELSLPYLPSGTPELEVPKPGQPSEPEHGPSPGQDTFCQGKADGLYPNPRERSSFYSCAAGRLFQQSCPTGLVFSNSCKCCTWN
# Chain of Regenerating Gene IV (Homo sapiens), Q9BYZ8 (Q9BYZ8 whole entry, looked up): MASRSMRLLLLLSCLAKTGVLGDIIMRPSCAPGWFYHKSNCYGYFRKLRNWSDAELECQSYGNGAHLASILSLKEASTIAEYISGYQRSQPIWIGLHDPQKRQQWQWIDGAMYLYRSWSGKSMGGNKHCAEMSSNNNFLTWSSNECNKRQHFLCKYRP
# Chain of Aggrecan (Rattus norvegicus), NP_071526 (chain, as listed by the source): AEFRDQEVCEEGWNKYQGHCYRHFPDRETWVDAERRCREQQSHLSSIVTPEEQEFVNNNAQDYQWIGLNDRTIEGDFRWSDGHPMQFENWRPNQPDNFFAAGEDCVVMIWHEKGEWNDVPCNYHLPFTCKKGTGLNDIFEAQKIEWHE
substance,measurement,setting,value
CHT (Homo sapiens),glycan array binding signal (z-score),"[1]; mutation: D138V, E140I",0.451
"Regenerating Gene IV (Homo sapiens), Q9BYZ8",glycan array binding signal (z-score),[2],2.53
"Siglec-8 (Homo sapiens), Q9NYZ4",glycan array binding signal (z-score),[3]; mutation: R125K,0.206
same,glycan array binding signal (z-score),[4]; mutation: R125K,-0.14
same,glycan array binding signal (z-score),[1]; mutation: R125K,-0.339
same,glycan array binding signal (z-score),[5],0.028
same,glycan array binding signal (z-score),[6],1.44
same,glycan array binding signal (z-score),[7],2.42
"Aggrecan (Rattus norvegicus), NP_071526",glycan array binding signal (z-score),[4],-0.123
"CHI3L1 (Homo sapiens), P36222",glycan array binding signal (z-score),[5],-0.032
same,glycan array binding signal (z-score),[8],0.653
same,glycan array binding signal (z-score),[9],5.09
Avaren (Actinomycete K97),glycan array binding signal (z-score),[10],-0.138
same,glycan array binding signal (z-score),[11],-0.128
6RG (Lolium perenne),glycan array binding signal (z-score),[12],7.3
same,glycan array binding signal (z-score),[13],6.52
"C3b (Homo sapiens), P01024",glycan array binding signal (z-score),[4],0.194
same,glycan array binding signal (z-score),[14],0.329
"PILRb (Mus musculus), Q2YSF2",glycan array binding signal (z-score),[4],-0.245
same,glycan array binding signal (z-score),[15],-0.281
same,glycan array binding signal (z-score),[16],2.44
MpAFP RI GFP (Marinomonas primoryensis),glycan array binding signal (z-score),[17],-0.127
same,glycan array binding signal (z-score),[18],-0.303
same,glycan array binding signal (z-score),[9],-0.05
same,glycan array binding signal (z-score),[19],-0.295
"PILRa (Mus musculus), Q2YSF3",glycan array binding signal (z-score),[3],0.037
same,glycan array binding signal (z-score),[20],0.134
same,glycan array binding signal (z-score),[1],-0.151
same,glycan array binding signal (z-score),[13],-0.127
same,glycan array binding signal (z-score),[11],-0.176
